Compound activity (PubChem BioAssay)
The list is not random: actives were taken first. Their share in the collection is about 3.5%.
Rv3671c inh: inhibits the M. tuberculosis serine protease Rv3671c | P9WHR9 | inhibition, % at 5.96 µM | hit rate 0.048% among 320,000 | AID 2606; in the data active = inhibition above about 38%;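 note: extracellular domain of Rv3671c used as enzyme; 0% = enzyme with DMSO and 100% = no enzyme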
Target sequence (P9WHR9 whole entry, looked up, the tested form may be a part): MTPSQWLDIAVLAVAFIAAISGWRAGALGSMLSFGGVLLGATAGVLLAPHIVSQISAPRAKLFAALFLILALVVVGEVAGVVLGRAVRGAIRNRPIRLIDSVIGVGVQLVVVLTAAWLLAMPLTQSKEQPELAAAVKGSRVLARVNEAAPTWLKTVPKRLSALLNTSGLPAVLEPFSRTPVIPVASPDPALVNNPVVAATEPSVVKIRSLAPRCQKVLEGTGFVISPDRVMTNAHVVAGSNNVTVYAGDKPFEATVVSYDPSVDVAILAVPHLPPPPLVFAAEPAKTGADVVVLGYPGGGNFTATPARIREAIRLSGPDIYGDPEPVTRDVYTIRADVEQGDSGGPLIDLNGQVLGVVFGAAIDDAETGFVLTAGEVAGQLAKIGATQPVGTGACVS
FBA Mtb inh: Mtb fructose-bisphosphate aldolase inhibition; AID 588726; inhibition, % at 1 µM; purified M. tuberculosis FBA, fluorescence read-out; hit rate 2.3% among 360,000; P9WQA3;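 note: 0% = vehicle and 100% = reference inhibitor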
FadD28 binding: blocks FadD28 binding to the bisubstrate probe; AID 588549; fluorescence polarization; inhibition, % at 12.5 µM; hit rate 0.22% among 360,000; in the data active = inhibition above about 8.5%, passing the limit was not always enough
GDH-TPI counter-1: GDH-TPI coupled enzyme inhibition counter-screen | GDH-TPI coupled enzyme counterscreen, NADH absorbance | inhibition, % at 4.8 µM | hit rate 1.2% among 360,000 | AID 588335; in the data active = inhibition above about 30%;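 note: 0% = DMSO wells and 100% = wells lacking the enzyme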
Mtb hypoxia rep: Mtb hypoxia fluorescent reporter inhibition | hit rate 0.1% among 300,000 | fluorescence inhibition, % (no concentration beside the values) | AID 1159583 | M. tuberculosis hypoxia-regulated fluorescent reporter, fluorescence; in the data active = fluorescence inhibition mostly above about 23%, no sharp cut-off; inactive = mostly below about 17%
Mtb UGM inh: inhibitors of M. tuberculosis UDP-galactopyranose mutase; P9WIQ1; AID 504406; hit rate 0.06% among 320,000; inhibition, % at 10 µM; purified UGM, fluorescence polarization probe displacement; in the data active = inhibition above about 10%, passing the limit was not always enough
Mtb FBA inh conf: Mtb FBA inhibition, confirmed | shares compounds with FBA Mtb inh | purified M. tuberculosis FBA, fluorescence read-out | inhibition, % at 1 µM | hit rate 78% among 5,600 | AID 651616;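 note: 0% = vehicle wells and 100% = reference inhibitor wells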
GDH-TPI counter-2: inhibits GDH-TPI coupling enzymes, flagging Mtb FBA hits; shares compounds with FBA Mtb inh; GDH-TPI coupled enzyme counterscreen, fluorescence; hit rate 81% among 5,600; inhibition, % at 1 µM; in the data active = inhibition above about 10%
Active calls of the source: *; . = no result given; + = active, no number. Cut-off read from the data, not from the text of the source, unless noted: active = inhibition above about 27%; inactive = the rest.

SMILES	Rv3671c inh	FBA Mtb inh	FadD28 binding	GDH-TPI counter-1	Mtb hypoxia rep	Mtb UGM inh	Mtb FBA inh conf	GDH-TPI counter-2
COc1cccc(CNC(=S)Nc2ccc3c(c2)c(=O)n(C)n3C)c1	.	26	1	15	.	.	.	.
COC(=O)C1=C(c2ccc(F)cc2OCc2ccccc2)CC2CCC1N2C(=O)NCc1ccc2c(c1)OCO2 (centres undefined)	.	.	.	.	3	.	.	.
Cc1cccc(NC(=O)c2ccco2)c1C	1	1	0	15	7	0	.	.
c1csc(-c2nc3nc4ccccc4nc3n2Cc2ccc3c(c2)OCO3)c1	3	2	-2	25	10	-2	.	.
CCOc1ccc(Nc2oc(-c3ccco3)nc2C#N)cc1	7	4	1	16	4	-4	.	.
COc1cc(S(C)=O)ccc1-c1nc2ncccc2[nH]1 (centres undefined)	-10	55*	-3	32*	4	-4	90*	72*
CS(=O)(=O)c1ccc(CNC(=O)C2(C(F)(F)F)CC(=CCc3ccccc3)CCCO2)cc1 (centres undefined)	.	.	.	.	-6	.	.	.
Cc1cc(=O)oc2c(CN3CCCCC3)c(O)ccc12	.	.	-2	16	.	.	.	.
COc1ccc(CCn2c(N)c(C(=O)NCc3ccco3)c3nc4ccccc4nc32)cc1	-12	85*	-7	17	-1	1	+	198*
COc1ccc2c(c1)c(C(=O)NN=Cc1cccc(Br)c1)c(C)n2C	.	.	.	.	7	.	.	.
COC(=O)C(C)NC(=S)N1CCN(c2c(F)cc3c(=O)c(C(=O)O)cn(C4CC4)c3c2OC)CC1C (centres undefined)	-2	30*	-2	27	.	-3	+	+
COc1ccccc1COC(=O)N/C=C/c1ccco1	-3	43*	2	-2	10	-1	163*	121*
COc1ccc(-c2cc(C(F)(F)F)n3ncc(C(=O)NCc4ccco4)c3n2)cc1	-1	30*	0	24	.	2	165*	145*
CC(=O)Nc1ccccc1NC(=O)CC(C)=NNC(=O)c1ccccn1	.	.	.	.	5	.	.	.
Nc1c2c(nc3ccccc13)CCN(Cc1ccccc1)C2	-6	16	-3	6	7	6	.	.
CCN1C[C@]2(COC)C(O)CC(OC)[C@@]34C5C[C@]6(O)C(OC)C(O)[C@@](OC(C)=O)(C5C6OC(=O)c5ccccc5)C(C(OC)C23)C14 (some centres undefined)	.	.	.	.	8	.	.	.
Cc1ccc(CN2C(=O)C3Cc4c([nH]c5ccccc45)C(C)(C)N3C2=O)cc1 (centres undefined)	.	.	.	.	2	.	.	.
CCOc1ccc(-c2cc(C(=O)NCCCN3CCOCC3)c3ccccc3n2)cc1	-4	35*	1	25	8	-3	116*	88*
COC(=O)Cc1ccc(OCc2ccc(Cl)nc2)cc1	-5	53*	-1	-5	-10	-1	148*	102*
O=c1nc(-c2ccccc2)n(-c2ccc(Cl)cc2)[nH]1	0	28*	-3	-2	5	-1	128*	105*
N#Cc1c(N)oc(-c2ccco2)c1-c1ccco1	10	33*	5	12	13	-1	42*	26*
S=C(NCCc1ccccc1)NN=Cc1cccs1	.	.	.	.	14	.	.	.
Cc1ccc(CNC(=O)CN(C(=O)C2(C)CC(=O)N=C3C=CC=CN32)c2ccc(F)cc2)cc1 (centres undefined)	-9	69*	-2	9	-1	2	-2	-5
Cc1ccc(NC(=O)COc2ccc(C=NNC(=O)c3cccnc3)cc2)cc1C	.	.	.	.	2	.	.	.
CCCN(CCC)CCCNC(=O)c1cc2c(-c3ccc(OC)c(OC)c3)nn(C)c2s1	-1	3	-2	11	1	-2	.	.
SMILES	Rv3671c inh	FBA Mtb inh	FadD28 binding	GDH-TPI counter-1	Mtb hypoxia rep	Mtb UGM inh	Mtb FBA inh conf	GDH-TPI counter-2
COc1ccc(CNC(=O)c2c([S-])n(-c3ccc(C)cc3)c3cccc[n+]23)cc1	-9	36*	-1	5	7	-1	70*	97*
Cc1nc2ccccc2c(=O)n1N=Cc1ccc(F)cc1	.	.	.	.	4	.	.	.
CCc1cc(=O)oc2cc(C)cc(OCC(=O)NC3CC3)c12	2	65*	-3	9	14	1	21	22*
C=CCn1c2ccccc2c(=O)c2cc(C#Cc3cc(OC)cc(OC)c3)ccc21	-32	56*	-1	31*	-1	2	10	7
CCC(=NNc1ccccc1)c1cnnc(-c2ccccc2)n1	.	.	.	.	5	.	.	.
CC(=O)Nc1cccc(C(=O)N/N=C/c2cccnc2)c1	8	-3	-1	3	.	2	.	.
O=c1cc(-c2ccc(O)cc2)oc2ccccc12	-7	3	-2	22	.	3	.	.
CC(=O)Nc1cc(-c2ccccc2F)cn2c(-c3ccccc3)cnc12	.	5	-3	-4	.	.	.	.
CCC(=O)Nc1cccc(-c2nc3ccc(C)cc3o2)c1	-4	32*	0	4	12	2	115*	99*
CC1(C)CC(=O)c2cc(OCC(=O)NCCCN3CCN(c4ccccc4F)CC3)ccc2O1	1	15	0	13	0	-1	.	.
CCc1ccc(-c2cc(C(=O)NN3CCOCC3)c3ccccc3n2)s1	1	89*	1	9	1	1	44*	35*
COC(=O)CN1C(=O)C2C(c3ccc(C)o3)N3C(=O)CN(Cc4ccccn4)C(=O)[C@@]3(C)C2C1=O (some centres undefined)	.	.	.	.	1	.	.	.
CCCOc1ccccc1-c1nc2c([nH]1)c(=O)[nH]c(=O)n2C	-2	59*	-2	28	.	-2	66*	44*
C=CCNC(=O)c1c(N)n(-c2ccc3c(c2)OCO3)c2nc3ccccc3nc12	-3	0	-1	15	16	-1	.	.
Cc1[nH]n(-c2ccccc2)c(=O)c1C=Nc1cnc2ccccc2c1	-19	34*	-2	20	6	0	13	0
Cc1ccc(SCc2cn3cccnc3n2)cc1	8	0	-1	10	.	-1	.	.
CCCC(C#CCCN1C(=O)c2ccccc2C1=O)=C1c2ccccc2C(=O)N1c1ccccc1	.	.	.	.	14	.	.	.
Cc1ccccc1N=Nc1ccc(O)c2ncccc12	7	1	-2	9	4	-1	.	.
Cc1ccc(-n2c(=O)c3c(c4cc(C)ccc4n3C)n(CC(=O)NCC3CCCO3)c2=O)cc1 (centres undefined)	.	63*	-2	16	.	.	54*	50*
CCC(C)Sc1cccc(-c2nc3ccccn3c2NCc2ccccc2)c1 (centres undefined)	1	32*	0	5	5	1	113*	91*
CC(=O)N1CCC2(CC1)CC(=O)c1cc(OCC(=O)N3CCN(C)CC3)ccc1O2	1	59*	-2	16	3	-2	56*	47*
